Jurkat NFkB inh: inhibitors of the PMA/ionomycin-induced NF-kB reporter in Jurkat cells. 330,000 compounds, 0.53% hits. inhibition, % at 4 µM. PMA/ionomycin-induced NF-kB luciferase reporter, luminescence; in the data active = inhibition above about 50%
697 NFkB inh: lowers PMA/ionomycin-induced NF-kB signal in 697 B cells; 697 B-cell NF-kB luciferase reporter, 16 h; inhibition, % at 4 µM; 330,000 compounds, 0.33% hits; in the data active = inhibition above about 35%
esBAF inh: blocks esBAF chromatin remodeling in mouse ES cells; Bmi1-luciferase knock-in reporter, 24 h; 100% = twice the neutral-well signal; reporter increase, % at 12.5 µM; 350,000 compounds, 2% hits; AID 602393; in the data active = activation above about 40%;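 also: 0% = median of the plate's neutral control wells and 100% = double that signal; a rise in the Bmi1 reporter signal indicates esBAF inhibition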
SMARCA2 activ: activators of SMARCA2 function. activation, % at 9.1 µM. 370,000 compounds, 1% hits. AID 652017. MG213 cells, MMTV-luciferase reporter, dexamethasone, overnight; in the data active = activation above about 7.8%;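 also: 0% = vehicle wells and 100% = reference activator wells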
Gli-Sufu block: Gli-Sufu pathway antagonism; AID 588413; 340,000 compounds, 0.74% hits; Sufu-KO-LIGHT fibroblasts, Gli luciferase reporter luminescence; inhibition, % at 5 µM;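 active = inhibition above about 55%, limit read from the data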;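 also: 0% = DMSO-treated cells and 100% = wells with medium but no cells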
SMARCA2 act conf: confirmation of SMARCA2 (BRM) function activators. shares compounds with SMARCA2 activ. MG213 cells, MMTV-luciferase with dexamethasone, luminescence, overnight; MG213 cells expressing E1A, Rb sequestered; DMSO wells 0%, reference activator 100%. activation, % at 9.1 µM. 3,500 compounds, 30% hits. AID 652260;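 active = activation above its plate's cutoff, the mean activation of tested wells plus 3 SD, cut at about 7.9% in these data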
GAL4-VP16 Luc: counter-screen for SMARCA2 activators: GAL4-VP16 luciferase reporter activation | HEK293 GAL4-VP16 pG5luc reporter, luciferase luminescence; scaled: DMSO wells 0%, SAHA wells 100% | activation, % at 9.1 µM | shares compounds with SMARCA2 activ | 3,500 compounds, 41% hits;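 active = activation above the solvent-only control well mean plus 3 SD, averaged across control plates, cut at about 5.2% in these data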
* marks the source's active call; other numbers are inactive results; · = no result shown. In the library only some 3.3% were active in any assay of this set; here they are far more common.

SMILES	Jurkat NFkB inh	697 NFkB inh	esBAF inh	SMARCA2 activ	Gli-Sufu block	SMARCA2 act conf	GAL4-VP16 Luc
O=C(NCCc1ccccc1)c1coc(=O)c(Br)c1	22	-54	-6	27*	10	-9	5
CCOC(=O)[C@]12CCCC=C1N(Cc1ccco1)C(=O)[C@H](CC(=O)NCCc1ccccc1OC)C2	·	·	·	8.3*	·	0	0
Cc1ccc(C(=O)c2sc3nc4c(cc3c2N)CCC4)cc1	-121	-111	·	9.1*	-74	8.4*	8.3*
CN(C)CCCNc1c2c(nc3cc(-c4cccc(F)c4)nn13)CCC2	3	9	0	2	12	·	·
COc1cccc(CNC(=O)[C@@H]2CCCN2C(=O)[C@@H]2CCCN2S(=O)(=O)c2ccc(OC)c(C)c2)c1	·	·	·	9.1*	·	1	1
Cc1ccc(C(=O)/C=C/c2ccc3c(c2)OCO3)o1	-8	11	13	11*	-19	9.4*	2
C/C=C/c1ccc2c(c1)O[C@@H](CN(C)C(=O)Nc1ccc(C(F)(F)F)cc1)[C@@H](C)CN([C@@H](C)CO)S2(=O)=O	·	·	0	·	·	·	·
CC(C)(C)OC(=O)COc1ccc(/C=N/NC(=O)CN2CCCCC2)cc1	-7	-40	52*	14*	-47	5	5.3*
O=C(C[C@@H]1C[C@H]2c3cc(NC(=O)C4CCOCC4)ccc3O[C@H]2[C@@H](CO)O1)NCc1ccccc1	·	·	6	·	·	·	·
C[C@H]1CCCCO[C@H](CN(C)C(=O)c2ccccc2)[C@@H](C)CN([C@@H](C)CO)C(=O)c2cc(NS(=O)(=O)c3ccc(F)cc3)ccc2O1	·	·	-2	·	·	·	·
C[C@@H]1CN([C@@H](C)CO)S(=O)(=O)c2ccc(-c3ccc(F)cc3)cc2O[C@H]1CN(C)Cc1cccc(F)c1	·	·	-5	·	·	·	·
COCCCN(C(=O)c1ccccc1)c1nc(-c2ccc(OC)cc2)cs1	6	-31	-2	-3	12	·	·
O=C(COc1ccccc1)NNC(=O)c1cc2ccccc2o1	-12	5	·	9.6*	-3	1	2
Cc1ccc(S(=O)(=O)NCC(=O)NCc2ccncc2)cc1	0	0	-6	2	-12	·	·
CN(C)C(=O)[C@H]1[C@H](CO)[C@H]2Cn3c(ccc(-c4cccc(F)c4)c3=O)[C@@H]1N2CC1CC1	·	·	-3	·	·	·	·
COC(=O)c1ccc(-c2ccc(/C=N/N3C(=O)C4C5C=CC(C6CC56)C4C3=O)o2)cc1 (configuration not stated)	-39	-127	·	9.0*	-70	1	5.9*
COc1ccc2nc(Nc3nc(C)c(C(C)=O)s3)sc2c1	-52	-75	38	9.7*	-56	-12	14*
CCOc1ccc(N=C(C)C2=C(O)c3ccccc3C2=O)cc1	-103	-158	·	19*	-9	8.5*	12*
O=C(Nc1ncccn1)c1ccc([N+](=O)[O-])o1	14	4	·	15*	-4	10*	1
COCC(=O)N(C)C[C@H]1Oc2cc(C3=CCCC3)ccc2S(=O)(=O)N([C@H](C)CO)C[C@H]1C	·	·	-2	·	·	·	·
O=C(Nc1cc(Br)ccc1O)c1cc(-c2cccs2)on1	·	·	37	9.8*	-21	8	4
O=C(Nc1nnc(SCc2ccccc2)s1)c1cc2c(s1)CCCC2	-31	-16	13	-1	-16	·	·
CCc1ccc(-c2cc3c(=O)n(CC(=O)NCCCN4CCC(Cc5ccccc5)CC4)nc(C)n3n2)cc1	23	-35	-21	10*	20	-11	3
COc1ccc(-c2cnc3c(NC=O)cc(-c4ccc(S(C)(=O)=O)cc4)cn23)cc1OC	·	·	-4	11*	·	11*	4
CCOc1ccccc1C=NNc1ccc([N+](=O)[O-])cn1	·	·	-6	1	-5	·	·
SMILES	Jurkat NFkB inh	697 NFkB inh	esBAF inh	SMARCA2 activ	Gli-Sufu block	SMARCA2 act conf	GAL4-VP16 Luc
COc1ccc(NC(=O)Nc2ccc3c(c2)C(=O)N([C@@H](C)CO)C[C@@H](C)[C@@H](CN(C)Cc2ccccc2)OCCCC[C@H](C)O3)cc1	·	·	5	·	·	·	·
COC(=O)c1sc(NC(=O)COc2ccc(OC)cc2)nc1C	8	20	·	1	-8	·	·
CN1C(=O)C(C)(C)c2cc(S(=O)(=O)N3CCCC(C(=O)NCc4ccccc4Cl)C3)ccc21 (configuration not stated)	1	-9	-25	10*	14	-3	4
O=C(O)c1ccccc1C1Nc2ccccc2C(=O)N1CCCN1CCOCC1 (configuration not stated)	0	10	·	12*	-1	-2	1
C[C@H](CO)N1C[C@H](C)[C@@H](CN(C)Cc2ccccc2F)Oc2cc(C3=CCCC3)ccc2S1(=O)=O	·	·	-9	·	·	·	·
CCOC(=O)c1cnc2c(N=Nc3ccccc3)c(N)nn2c1N	-126	-163	30	8.3*	-127	11*	12*
CC(C)NC(=O)N(C)C[C@@H]1Oc2ccc(NC(=O)Nc3ccc(F)cc3)cc2C(=O)N([C@@H](C)CO)C[C@H]1C	·	·	3	·	·	·	·
COc1cccc(S(=O)(=O)N2C[C@H](O)COC[C@@H]3O[C@H](CC(=O)N4CCOCC4)CC[C@H]32)c1	·	·	-2	·	·	·	·
CC(=O)Nc1ccc2nc(NC(=O)c3cccnc3)sc2c1	-1	-8	·	11*	-27	10*	4
O=C(Nc1cccc([N+](=O)[O-])c1)c1ccc([N+](=O)[O-])o1	·	·	-70	15*	·	19*	2
Cc1noc(C)c1NC(=O)N(C)C[C@H]1OCCCC[C@@H](C)Oc2ccc(NC(=O)Nc3ccccc3)cc2C(=O)N([C@H](C)CO)C[C@@H]1C	·	·	-2	·	·	·	·
CN1CCN(C(=O)[C@@H]2[C@@H](CO)[C@@H]3Cn4c(ccc(-c5cncnc5)c4=O)[C@@H]3N2CC2CCCC2)CC1	·	·	-5	·	·	·	·
CN1/C(=C/C(=S)NC(=O)C2CCC2)C(C)(C)c2ccccc21	15	3	-43	-1	22	·	·
Cc1noc(C)c1S(=O)(=O)N(C)C[C@@H]1Oc2ccc(NC(=O)Nc3cccc4ccccc34)cc2CC(=O)N([C@H](C)CO)C[C@@H]1C	·	·	-2	·	·	·	·
CCN(CC)CCOc1ccc2c(c1)C(=NO)c1cc(OCCN(CC)CC)ccc1-2	-21	-10	-81	23*	4	76*	0
Cc1noc(C)c1S(=O)(=O)Nc1ccc2c(c1)C(=O)N([C@H](C)CO)C[C@H](C)[C@H](CN(C)C(=O)Nc1cccc3ccccc13)OCCCC[C@H](C)O2	·	·	-6	·	·	·	·
CCC(=O)Nc1ccc2c(c1)OC[C@@H](C)N(Cc1cccc(F)c1)C[C@H](C)[C@H](OC)CN(C)C2=O	·	·	10	·	·	·	·
O=C(CCn1c(=O)oc2ccccc21)Nc1ccccc1	7	7	12	9.0*	3	-2	1
NS(=O)(=O)c1ccc(N/N=C/c2cn(-c3ccccc3)nc2-c2cccs2)cc1	-10	-43	·	9.6*	-2	9.2*	5
CC(=O)Nc1ccc(C(=O)OCCC(C)C)cc1	-29	-28	32	8.9*	-25	2	3
CC(C)(C)c1ccc(/C=C/C(=O)N2CCc3ccccc3C2)cc1	-20	-6	-1	1	0	·	·
CCC(=O)c1ccc(OCc2ccc(C(=O)OC)cc2)c(OC)c1	-4	-77	12	1	-17	·	·
CNc1cccc(-c2ccc(N3CCN(C)CC3)nc2)n1	·	·	17	9.1*	·	12*	7.7*

Source: PubChem
